Experimental data taken from PubChem BioAssay (NCI).
The panel holds about 79,000 compounds, 15% with a hit somewhere; the sample as a whole holds those more often. Calls of active or inactive are those of the source. No stated cut-off is given here; in the data, active means growth inhibition above about 70%; inactive means the rest.

Columns and labels:
[1] = NCI Yeast Anticancer Drug Screen. Data for the rad52 strain (AID 147);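 further: 0% = growth of vehicle-treated control cultures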; details: S. cerevisiae rad52 mutant growth inhibition, hits give high values
Outline: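 Screen used a yeast mutant impaired in DNA repair. After compound exposure, growth was measured. Values reflect inhibition compared with vehicle-treated cells.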

[2] = NCI Yeast Anticancer Drug Screen. Data for the wt1 strain (AID 149);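 further: 0% = growth of vehicle-treated wt1 cultures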; details: S. cerevisiae wt1 strain (SPY 50644) growth inhibition, hits give high values
Outline: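 Readout: yeast growth inhibition, normalised to vehicle controls, in the wt1 strain exposed to test compounds.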

[3] = NCI Yeast Anticancer Drug Screen. Data for the rad50EPP+ strain (AID 151);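 further: 0% = growth of vehicle-treated control cultures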; details: S. cerevisiae rad50 mutant strain, hits give high values
Outline: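 Exposing the rad50EPP+ strain to each compound, growth was compared with vehicle-only cultures to give inhibition.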

[4] = NCI Yeast Anticancer Drug Screen. Data for the mgt1 strain (AID 153); details: S. cerevisiae mgt1 mutant growth inhibition, hits give high values
Outline: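 Genetically defined yeast (mgt1) treated with compound; inhibition of growth expressed against vehicle-treated controls.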

[5] = NCI Yeast Anticancer Drug Screen. Data for the rad50 strain (AID 155);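 further: 0% = growth of vehicle-only cultures of the same strain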; details: S. cerevisiae rad50 strain growth inhibition, hits give high values
Outline: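 Compounds were tested on a yeast strain with an engineered DNA damage repair alteration; the reported value is growth inhibition normalised to vehicle treatment.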

[6] = NCI Yeast Anticancer Drug Screen. Data for the mec2-1 strain (AID 157); details: S. cerevisiae mec2-1 strain, hits give high values
Outline: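 Readout is yeast growth inhibition, normalised to vehicle-treated controls, in the mec2-1 strain exposed to compound.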

[7] = NCI Yeast Anticancer Drug Screen. Data for the rad14 strain (AID 159);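 further: 0% = growth of vehicle-treated control cultures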; details: S. cerevisiae rad14 strain growth inhibition, hits give high values
Outline: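 Compound-treated yeast with a defined DNA-repair lesion; growth inhibition normalised to vehicle-treated cultures.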

[8] = NCI Yeast Anticancer Drug Screen. Data for the sgs1 mgt1 strain (AID 161);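 further: 0% = growth of cultures given vehicle only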; details: S. cerevisiae sgs1 mgt1 strain, hits give high values
Outline: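 Growth of a repair-deficient yeast mutant was monitored after compound treatment and expressed as inhibition relative to vehicle-treated cultures.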

[9] = NCI Yeast Anticancer Drug Screen. Data for the CLN2oe strain (AID 163);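 further: 0% = growth of vehicle-only control cultures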; details: S. cerevisiae CLN2oe strain, hits give high values
Outline: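 Values reflect how much compound exposure reduced yeast growth, referenced to vehicle-exposed cells. Assay organism is a strain with a defined genetic change affecting cell-cycle control.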

[10] = NCI Yeast Anticancer Drug Screen. Data for the cln2 rad14 strain (AID 165);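 further: 0% = growth equal to vehicle treated cultures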; details: S. cerevisiae cln2 rad14 strain, hits give high values
Outline: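 Relative to vehicle controls, growth inhibition of compound-treated cln2 rad14 yeast was recorded.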

[11] = NCI Yeast Anticancer Drug Screen. Data for the bub3 strain (AID 167); details: S. cerevisiae bub3 mutant strain, hits give high values
Outline: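 Growth of a checkpoint-deficient yeast mutant is measured after compound exposure. Values represent inhibition relative to vehicle.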

[12] = NCI Yeast Anticancer Drug Screen. Data for the wt2 strain (AID 169);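 further: 0% = growth of vehicle-treated yeast cultures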; details: S. cerevisiae wt2 strain growth inhibition, hits give high values
Outline: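 Values express reduction in yeast growth under compound treatment, referenced to vehicle-treated cells.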

[13] = NCI Yeast Anticancer Drug Screen. Data for the mlh1 strain (AID 171);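 further: 0% = growth of vehicle-treated control cultures of the same strain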; details: S. cerevisiae mlh1 strain growth inhibition, hits give high values
Outline: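 Steps: expose the defined-mutant yeast strain to compound; expose a parallel culture to vehicle; measure growth; express compound effect as inhibition relative to the vehicle culture.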

[14] = NCI Yeast Anticancer Drug Screen. Data for the sgs1 strain (AID 173);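 further: 0% = growth of vehicle-only control cultures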; details: S. cerevisiae sgs1 mutant, hits give high values
Outline: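 Treat defined-mutant yeast with compound; measure growth; calculate inhibition relative to vehicle-treated cells.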

[15] = NCI Yeast Anticancer Drug Screen. Data for the mlh1 rad18 strain (AID 175); details: S. cerevisiae mlh1 rad18 strain growth inhibition, hits give high values
Outline: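 Test agents were incubated with a yeast strain of defined genotype (DNA damage repair defect). Inhibition of growth was derived by comparison with vehicle-exposed cultures.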

[16] = NCI Yeast Anticancer Drug Screen. Data for the rad18 strain (AID 177); details: S. cerevisiae rad18 mutant growth inhibition, hits give high values
Outline: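 A genetically defined yeast mutant impaired in DNA damage repair was treated with test compounds, then its growth was measured against cultures receiving vehicle alone.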

[17] = at 5.0 µM (retest, dose inferred, filed as 0.5)
[18] = at 50.0 µM (retest, dose inferred, filed as 5.0)

Measured: growth inhibition

c1ccc([P+](CCN2Cc3ccccc3C2)(c2ccccc2)c2ccccc2)cc1
inactive: [1]; at 1.2 µM 29% | [1]; at 3.7 µM 54% | [1]; at 11.0 µM 39% | [1]; at 33.0 µM 64% | [2]; at 1.2 µM -7% | [2]; at 3.7 µM 31% | [2]; at 11.0 µM 26% | [2]; at 33.0 µM 38% | [3]; at 1.2 µM -21% | [3]; at 3.7 µM -15% | [3]; at 11.0 µM -10% | [3]; at 33.0 µM -8% | [3]; at 100.0 µM 6% | [4]; at 1.2 µM -19% | [4]; at 3.7 µM 2% | [4]; at 11.0 µM 28% | [4]; at 33.0 µM 48% | [5]; at 1.2 µM 30% | [5]; at 3.7 µM 64% | [5]; [17] 64% | [5]; at 11.0 µM 61% | [5]; at 33.0 µM 61% | [5]; [18] 69% | [6]; at 1.2 µM -15% | [6]; at 3.7 µM 39% | [6]; [17] 49% | [6]; at 11.0 µM 36% | [6]; at 33.0 µM 67% | [7]; at 1.2 µM -22% | [7]; at 3.7 µM 13% | [7]; at 11.0 µM 21% | [7]; at 33.0 µM 53% | [8]; [17] 22% | [9]; at 1.2 µM 19% | [9]; at 3.7 µM 11% | [9]; at 11.0 µM 29% | [9]; at 33.0 µM 50% | [10]; [17] 23% | [10]; [18] 25% | [11]; at 1.2 µM 7% | [11]; at 3.7 µM 39% | [11]; [17] 21% | [11]; at 11.0 µM 31% | [11]; at 33.0 µM 64% | [12]; at 1.2 µM -45% | [12]; at 3.7 µM -19% | [12]; at 11.0 µM 11% | [12]; at 33.0 µM 31% | [13]; at 1.2 µM -39% | [13]; at 3.7 µM 18% | [13]; at 11.0 µM 32% | [13]; at 33.0 µM 60% | [14]; at 1.2 µM 13% | [14]; at 3.7 µM 35% | [14]; at 11.0 µM 53% | [14]; at 33.0 µM 67% | [16]; at 1.2 µM 49% | [16]; at 11.0 µM 58%
active: [1]; at 100.0 µM 95% | [2]; at 100.0 µM 95% | [4]; at 100.0 µM 95% | [5]; at 50.0 µM 72.1% | [5]; at 100.0 µM 95% | [6]; [18] 81% | [6]; at 50.0 µM 78.9% | [6]; at 100.0 µM 95% | [7]; at 100.0 µM 70% | [8]; [18] 97% | [8]; at 50.0 µM 82% | [9]; at 100.0 µM 93% | [10]; at 50.0 µM 76% | [11]; [18] 98% | [11]; at 50.0 µM 79.1% | [11]; at 100.0 µM 94% | [12]; at 100.0 µM 93% | [13]; at 100.0 µM 95% | [14]; at 100.0 µM 96% | [15]; [17] 71% | [15]; [18] 87% | [15]; at 50.0 µM 88.8% | [16]; at 3.7 µM 71% | [16]; at 33.0 µM 74% | [16]; at 100.0 µM 96%

COc1cc([N+](=O)[O-])c2ncccc2c1Br
active: [10]; at 50.0 µM 81.8%
inactive: [1]; at 1.2 µM 41% | [1]; at 3.7 µM 41% | [1]; at 11.0 µM 47% | [1]; at 33.0 µM 44% | [1]; at 100.0 µM 42% | [2]; at 1.2 µM -1% | [2]; at 3.7 µM -7% | [2]; at 11.0 µM 5% | [2]; at 33.0 µM -2% | [2]; at 100.0 µM -3% | [3]; at 1.2 µM 11% | [3]; at 3.7 µM 16% | [3]; at 11.0 µM 29% | [3]; at 33.0 µM 36% | [3]; at 100.0 µM 24% | [4]; at 1.2 µM -2% | [4]; at 3.7 µM -6% | [4]; at 11.0 µM -1% | [4]; at 33.0 µM -4% | [4]; at 100.0 µM -4% | [5]; at 1.2 µM 15% | [5]; at 3.7 µM 12% | [5]; [17] 14% | [5]; at 11.0 µM 25% | [5]; at 33.0 µM 33% | [5]; [18] 32% | [5]; at 50.0 µM 32.9% | [5]; at 100.0 µM 20% | [6]; at 1.2 µM 2% | [6]; at 3.7 µM 2% | [6]; [17] 2% | [6]; at 11.0 µM 5% | [6]; at 33.0 µM -1% | [6]; [18] 16% | [6]; at 50.0 µM 9.05% | [6]; at 100.0 µM 2% | [7]; at 1.2 µM 35% | [7]; at 3.7 µM 51% | [7]; at 11.0 µM 67% | [7]; at 33.0 µM 49% | [7]; at 100.0 µM 55% | [8]; [17] 26% | [8]; [18] 41% | [8]; at 50.0 µM 25.1% | [9]; at 1.2 µM -11% | [9]; at 3.7 µM -7% | [9]; at 11.0 µM -11% | [9]; at 33.0 µM -11% | [9]; at 100.0 µM -11% | [10]; [17] 22% | [10]; [18] 57% | [11]; at 1.2 µM -15% | [11]; at 3.7 µM -14% | [11]; [17] -4% | [11]; at 11.0 µM -16% | [11]; at 33.0 µM -18% | [11]; [18] -3% | [11]; at 50.0 µM -3.7% | [11]; at 100.0 µM -18%
